High-throughput results (PubChem)
Most compounds without a hit are left out; they make up all but 9.4% or so of the library.
HTT ATP protect = Huntington cell model cytoprotection by ATP luminescence; Potency, µM (series often up to 56.4 µM), actives largely listed as activators; AID 1471; PC12 HTT-Q103 induced, cytoprotection, ATP luminescence, 40 h; 230,000 tested, 0.14% active; note: nearly all actives have a fitted effect of over 45% in size
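ATP quantification (ATPlite) reports survival of PC12 cells in which tebufenozide, 100 nM final, switches on Htt exon 1 with 103 glutamines linked to GFP; compounds are titrated.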
IMPase inh = membrane-permeable compound that blocks inositol monophosphatase. P97697. 120,000 tested, under 10 active. CHO-M1 cells, IP1 accumulation, HTRF TR-FRET ratio. inhibition (IP1 accumulation), % at 46.1 µM; active = well fitted curve in the direction sought with a large enough effect in the signal ratio, not every such curve was filed as active; inconclusive = small, poorly fitted or top-dose-only effect, or a change in a side signal; inactive = no such curve, though single readings can be large or run the other way; the % refers to the signal ratio;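 note: cells stimulated with carbachol in lithium chloride buffer; higher means more IMPase inhibition seen as more IP1 and lower FRET ratio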
Target sequence (P97697 whole entry, looked up): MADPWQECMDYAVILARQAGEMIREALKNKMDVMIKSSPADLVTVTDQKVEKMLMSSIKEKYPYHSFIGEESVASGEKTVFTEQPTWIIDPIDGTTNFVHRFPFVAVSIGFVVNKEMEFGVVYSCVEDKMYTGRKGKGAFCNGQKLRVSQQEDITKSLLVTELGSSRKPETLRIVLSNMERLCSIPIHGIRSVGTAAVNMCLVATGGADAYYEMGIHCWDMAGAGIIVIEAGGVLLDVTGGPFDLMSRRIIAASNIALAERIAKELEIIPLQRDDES
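Cellular IMPase inhibition is scored as a rise in cytosolic IP1, detected by competitive TR-FRET between d2-labelled IP1 and a europium anti-IP1 antibody. M1-expressing CHO cells were stimulated with carbachol for 30 min at 37C, with lithium (50 mM LiCl) present in the buffer.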
HTT aggregate = reduces HttQ103-GFP aggregates in PC12 cells | PC12 HttQ103-GFP aggregates, Acumen cytometry, 40 h | Potency, µM (doses to about 46.1 µM), most hits filed as inhibitors | 220,000 tested, 1.1% active | AID 1688; note: nearly all actives have a fitted effect of over 60% in size
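Read-out: GFP aggregate count by laser scanning cytometer (488 nm excitation, 500-530 nm emission, 1–25 µm objects >6 SD above background). Cells: PC12, inducible HTTex1-Q103-GFP, 100 nM tebufenozide; compounds titrated.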
HPGD block = blocks human HPGD enzyme activity. AID 894. 150,000 tested, 4.3% active. P15428. purified HPGD, NADH fluorescence kinetic, PGE2 substrate. Potency, µM, hits mostly inhibitors; active = well fitted inhibition curve with a large enough effect, not every such curve was filed as active; inconclusive = small, poorly fitted or top-dose-only effect, or another doubt; inactive = no such curve, though single readings can be large or run the other way
Target sequence (P15428 whole entry, looked up): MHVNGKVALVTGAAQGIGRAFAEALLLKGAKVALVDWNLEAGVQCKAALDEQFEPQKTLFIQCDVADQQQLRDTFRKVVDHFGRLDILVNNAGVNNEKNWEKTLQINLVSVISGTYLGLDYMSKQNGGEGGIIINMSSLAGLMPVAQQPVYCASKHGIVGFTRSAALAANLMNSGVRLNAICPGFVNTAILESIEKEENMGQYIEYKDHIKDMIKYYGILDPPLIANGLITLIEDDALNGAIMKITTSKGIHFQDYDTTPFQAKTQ
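20 nM HPGD preincubated 15 min at room temperature with compound in 50 mM Tris-HCl pH 8, 0.01% Tween 20. Started with 1 mM NAD+ and 30 uM prostaglandin E2; NADH fluorescence (360/450 nm) read 5 times over 30-s intervals, last minus first.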
ALDH1A1 block = ALDH1A1 (human) enzyme inhibition; P00352; Purified ALDH1A1, NADH fluorescence, propionaldehyde substrate; Potency, µM (titrated, usually from 75.3 µM), hits mostly inhibitors; 220,000 tested, 7.3% active; AID 1030; active = well fitted inhibition curve with a large enough effect, not every such curve was filed as active; inconclusive = small, poorly fitted or top-dose-only effect, or another doubt; inactive = no such curve, though single readings can be large or run the other way
IMPase Li inh = IMPase inhibition in cells with lithium potentiation | CHO-M1 cells, IP1 TR-FRET (IP-One), carbachol + lithium | Potency, µM (highest dose often 59.4 µM), hits mostly inhibitors | 210,000 tested, 0.35% active | AID 1457;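 note: IP1 builds up when IMPase is blocked and the TR-FRET signal falls; nearly all actives have a fitted effect of over 50% in size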
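IP1 accumulation measured by competitive TR-FRET in lysed CHO-M1 cells after 30 min compound exposure at 37C, with a small lithium addition to potentiate weak responses. Hill-equation AC50 from ratio and donor-channel data.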
A number is an active result; - = inactive; ? = inconclusive; . = no result shown; [ ] = remark or other dose. Unless noted, calls come from the whole dose curve; as a rule, active = well fitted curve in the direction sought with a large enough effect; inconclusive = small, poorly fitted or top-dose-only effect, or another doubt; inactive = no such curve, though single readings can be large; an effect the other way counts as inactive or inconclusive.

SMILES | HTT ATP protect | IMPase inh | HTT aggregate | HPGD block | ALDH1A1 block | IMPase Li inh
C=CCN1C(=O)C(CC(=O)O)SC1=Nc1ccc(C(=O)O)cc1 (centres undefined) | - | . | - | . | - | -
COc1ccc(C(=O)N/N=C(\Cc2ncc[nH]2)c2ccccc2)cc1 | - | . | ? | . | ? | -
Cc1ccc(C(=O)NC(=S)Nc2ccc(Oc3ccc(Cl)cc3)cc2)cc1 | - | - | ? | - | 18µM | -
COc1ccc(-c2cc(=O)c3ccccc3s2)cc1 | -[10 µM] | - | - | 7.9µM | ? | -
CCCOC(=O)c1ccc(Nc2c(C(=O)OCC)cnc3c(C)cc(Cl)cc23)cc1 | . | - | . | . | . | .
COc1cccc([C@@H]2Oc3ccc(OC)cc3C[C@H]2OC(=O)Nc2cc(OC)c(OC)c(OC)c2)c1 | - | . | . | - | - | -
NCCC[C@@H](CC(=O)N[C@@H]1CCCC[C@H]1C(=O)N[C@H](CC(=O)N[C@@H](CCC(=O)O)CC(=O)O)Cc1ccccc1)NC(=O)C[C@H](Cc1c[nH]c2ccccc12)NC(=O)[C@@H]1CCCC[C@H]1N | - | . | . | - | - | -
O=C(/C=C/c1ccccc1Cl)N(Cc1ccccc1)C1CCS(=O)(=O)C1 (centres undefined) | -[10 µM] | - | - | - | 11.2µM | -
Nc1ncnc2c1ncn2[C@@H]1O[C@@H](C(=O)NC2CC2)[C@H](O)[C@@H]1O | -[1.9 µM] | - | . | . | . | .
CC(C)Oc1ccc(C(=O)NCc2ccco2)cc1 | - | - | - | 18µM | - | -
CCc1cc(C(=O)Cc2cnn(-c3ccccc3)c2)c(O)cc1O | - | - | -[9.22 µM] | ? | ? | ?
N#Cc1ccc(Oc2ccc(-c3cnc4ccccc4n3)cc2)cc1C#N | -[10 µM] | - | - | ? | ? | 2.8µM
CCCn1c(SCC(=O)c2cc(C)n(-c3ccc4c(c3)OCO4)c2C)n[nH]c1=O | 3.5µM | - | - | - | - | -
COc1cccc(C2c3[nH]c4ccccc4c3CCN2C(=O)Cn2cncn2)c1OC (centres undefined) | -[10 µM] | . | -[9.22 µM] | . | 9.5µM | -
Cc1ccc(C(=O)NCc2ccccc2)cc1Br | -[10 µM] | . | - | 25µM | ? | -
COc1ccc(-n2c(=S)[nH]c3ccccc32)cc1 | - | - | -[9.22 µM] | 22µM | 32µM | -
COc1ccc(C(=O)c2ccccc2)cc1Br | - | ? | - | ? | - | -
CCCCC(CC)COC(=O)COc1ccc(Cl)cc1Cl (centres undefined) | - | . | . | - | ? | -
CC(C)C[C@@H](CC(=O)N[C@@H](CCC(=O)O)CC(=O)O)NC(=O)[C@@H]1CCCC[C@H]1NC(=O)C[C@H](CCCN)NC(=O)C[C@H](Cc1ccccc1)NC(=O)[C@@H]1CCCC[C@H]1N | -[1.9 µM] | . | . | - | - | -
C=CCN1CCCC1CNC(=O)c1cc(S(N)(=O)=O)cc(OC)c1OC (centres undefined) | ? | . | - | . | . | .
CC(C=O)Cc1ccc(C(C)(C)C)cc1 (centres undefined) | - | . | . | - | - | -
CCN(CC)C(=O)Oc1ccc2c(=O)c(-c3ccc(OC)cc3)c(C)oc2c1 | -[0.074 µM] | - | - | - | 14µM | -
O=C(Nc1nnc(SCc2ccc(F)cc2)s1)C1CC(=O)N(c2ccc3c(c2)OCCO3)C1 (centres undefined) | -[1.9 µM] | - | - | ? | - | -
CCc1ccc2oc(-c3cccc(NC(=O)c4ccc(-c5cccc([N+](=O)[O-])c5)o4)c3)nc2c1 | . | - | . | . | . | .
O=c1[nH]cc(CS(=O)(=O)Cc2c[nH]c(=O)[nH]c2=O)c(=O)[nH]1 | -[10 µM] | . | . | - | -[13.5 µM] | -
SMILES | HTT ATP protect | IMPase inh | HTT aggregate | HPGD block | ALDH1A1 block | IMPase Li inh
CC(Oc1ccccc1Cl)C(=O)N1CCOCC1 (centres undefined) | -[10 µM] | . | - | 28µM | ? | -
CC(=O)OC[C@@H]1O[C@H](C/C=N\OC[C@@H](O)[C@H]2O[C@H]3OC(C)(C)O[C@H]3[C@@H]2O)C=C[C@@H]1OC(C)=O | -[10 µM] | . | . | . | -[13.5 µM] | .
CCOc1ccc(S(=O)(=O)NN)cc1 | - | - | - | - | 2µM | -
Cc1cc2ccccc2n1CCNC(=O)c1cc(C(F)(F)F)cc(C(F)(F)F)c1 | . | - | . | . | . | .
CC1(C)CC(=O)C=C(NC2CCCCCCC2)C1 | -[10 µM] | - | - | - | - | -
COc1cc(-c2nnc(COc3ccc4cc(Br)ccc4c3)o2)cc(OC)c1OC | - | ? | - | - | - | 14µM
CCOC(=O)OCC1OC(C#Cc2ccc(C)cc2C)C=CC1OC(=O)OCC (centres undefined) | -[10 µM] | . | . | . | -[13.5 µM] | .
O=C(O)Cn1cc(/C=C2\SC(=O)N(c3ccccc3)C2=O)c2ccccc21 | -[1.9 µM] | . | -[9.22 µM] | . | 22µM | -
CCOc1cccc(C2c3c(oc4cc(C)c(C)cc4c3=O)C(=O)N2c2nc(C)c(C)s2)c1 (centres undefined) | . | - | . | . | . | .
CC1=CC(=O)C(C(C)C)=C/C1=N/OC(=O)c1cccc([N+](=O)[O-])c1 | - | - | - | ? | ? | -
CC(=O)C(Cl)C(=O)Nc1ccccc1 (centres undefined) | - | . | - | . | 1.26µM | -
CCCc1cc(C(=O)Nc2nccs2)cs1 | -[10 µM] | - | - | 10µM | ? | -
Cn1cccc1C(=O)N1CCC2(CC1)CN(C(=O)Nc1ccccc1)C2 | ? | . | . | - | - | -
CC(=O)/C(=N/Nc1ccccc1C)N1CCOCC1 | - | - | - | - | 17.8µM | -
Nc1nnc(N2CCCCCC2)s1 | -[0.074 µM] | - | - | - | - | -
N#Cc1nc(COc2ccccc2F)oc1NCCc1ccccc1 | -[10 µM] | - | - | 13µM | - | -
O=C(CCl)N(c1ccccc1)C1CCCCC1 | . | . | - | . | 0.035µM | -
COc1ccc(N=Cc2nc(-c3ccccc3)oc2OC(=O)c2ccccc2)cc1 | -[10 µM] | . | - | 22µM | ? | -
Cc1sc2nc(CN3CCOCC3)nc(NS(=O)(=O)c3ccccc3)c2c1C | - | - | - | - | ? | -
C/C(=C(/CCOC(=O)C(C)C)SS/C(CCOC(=O)C(C)C)=C(\C)N(C=O)Cc1cnc(C)nc1N)N(C=O)Cc1cnc(C)nc1N | - | . | - | . | . | .
CC(=O)O[C@H]1C(=O)[C@]2(C)[C@H]([C@H](OC(=O)c3ccccc3)[C@@]3(O)C[C@H](OC(=O)[C@@H](O)[C@@H](NC(=O)c4ccccc4)c4ccccc4)C(C)=C1C3(C)C)[C@]1(OC(C)=O)CO[C@@H]1C[C@@H]2O | - | . | . | . | . | .
COc1ccc(-c2nc3ccccc3n3c(-c4cccc(C)c4)c4c(=O)n(C)c(=O)n(C)c4c23)cc1OC | . | - | . | . | . | .
Cc1cccc(CSc2nc(N)c(C#N)c(-c3cccs3)c2C#N)c1 | -[10 µM] | -[0.369 µM] | ? | ? | ? | -
O[C@H]([C@H](O)[C@@H](O)c1nc2ccccc2[nH]1)[C@@H](O)c1nc2ccccc2[nH]1 | -[10 µM] | . | . | - | -[13.5 µM] | -
N#Cc1c(-c2ccccc2)nc(-c2ccccc2)[nH]c1=O | - | - | - | 2µM | ? | 3.55µM
COc1ccc(OCC2CN3C(CCC(C)C3c3ccc(Br)cc3)C(=O)O2)cc1 (centres undefined) | -[10 µM] | . | . | . | -[13.5 µM] | .
Cc1ccc(C)c(-n2c(C)cc(/C=N/NC(=O)c3c(C)nc4cc(C)ccn34)c2C)c1 | -[10 µM] | - | - | ? | 13µM | -
Cn1c(-c2ccc(F)cc2)cnc1NCc1ccc(C#N)cc1 | -[10 µM] | - | - | - | 5.01µM | -
